# Laboratory results as given in publication PMC5700166.
# Positions count from the first letter of the chain named.
# Tests used:
# Assay in all cases: protein-binding microarray (PBM); PBM: ~300 nM protein, 6 mM HEPES pH 7.8, 80 mM KCl, 0.5 mM EDTA, 0.5 mM EGTA, 6% glycerol, 35 ng/ul poly-dIdC, 1% milk, 1 h, room temperature; Ap Aiptasia and Nv Nematostella (sea anemones) / Co Capsaspora / Aq Amphimedon (sponge) / Dm Drosophila / Hu human; RHD is the Rel homology domain; high values mean tight binding
# Details in all cases: dsDNA, one strand shown
# [1] = target: T1, GST-Ap-NF-kB RHD (Exaiptasia pallida (Aiptasia), UniProt A0A913YAJ5 2-422)
# T1 sequence: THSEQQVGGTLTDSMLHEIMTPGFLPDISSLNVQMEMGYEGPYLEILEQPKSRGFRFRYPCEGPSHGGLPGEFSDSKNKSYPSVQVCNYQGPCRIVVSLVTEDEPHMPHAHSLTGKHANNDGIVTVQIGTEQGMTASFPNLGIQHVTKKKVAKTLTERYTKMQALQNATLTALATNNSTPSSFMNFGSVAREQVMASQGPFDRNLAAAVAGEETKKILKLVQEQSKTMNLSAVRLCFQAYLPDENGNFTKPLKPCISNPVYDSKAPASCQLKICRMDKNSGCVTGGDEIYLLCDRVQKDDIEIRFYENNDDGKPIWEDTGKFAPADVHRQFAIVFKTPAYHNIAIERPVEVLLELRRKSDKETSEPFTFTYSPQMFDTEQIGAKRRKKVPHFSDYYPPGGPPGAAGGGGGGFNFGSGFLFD
# [2] = target: T2, GST-Nv-NF-kB (Cys allele) (Nematostella vectensis, UniProt E5G601 2-411)
# T2 sequence: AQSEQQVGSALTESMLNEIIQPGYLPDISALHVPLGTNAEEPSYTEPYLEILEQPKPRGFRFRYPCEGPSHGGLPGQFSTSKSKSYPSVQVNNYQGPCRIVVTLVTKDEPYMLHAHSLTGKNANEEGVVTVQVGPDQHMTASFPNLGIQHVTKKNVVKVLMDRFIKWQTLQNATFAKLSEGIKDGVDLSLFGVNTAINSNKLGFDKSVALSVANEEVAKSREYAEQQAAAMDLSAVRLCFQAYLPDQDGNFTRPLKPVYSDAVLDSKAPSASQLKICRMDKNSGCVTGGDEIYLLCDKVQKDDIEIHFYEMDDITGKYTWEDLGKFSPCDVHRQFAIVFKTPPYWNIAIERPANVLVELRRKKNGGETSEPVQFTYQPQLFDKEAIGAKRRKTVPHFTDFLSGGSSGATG
# [3] = target: T3, GST-Nv-NF-kB (Ser allele) (Nematostella vectensis, UniProt A7UNT2 2-411)
# T3 sequence: T2 sequence with Q21R, C66S, S207N, E215Q, V217A, E225K, A268E, D399E
# [4] = target: T4, GST-Dm-Relish (Drosophila melanogaster, UniProt Q94527 99-473)
# T4 sequence: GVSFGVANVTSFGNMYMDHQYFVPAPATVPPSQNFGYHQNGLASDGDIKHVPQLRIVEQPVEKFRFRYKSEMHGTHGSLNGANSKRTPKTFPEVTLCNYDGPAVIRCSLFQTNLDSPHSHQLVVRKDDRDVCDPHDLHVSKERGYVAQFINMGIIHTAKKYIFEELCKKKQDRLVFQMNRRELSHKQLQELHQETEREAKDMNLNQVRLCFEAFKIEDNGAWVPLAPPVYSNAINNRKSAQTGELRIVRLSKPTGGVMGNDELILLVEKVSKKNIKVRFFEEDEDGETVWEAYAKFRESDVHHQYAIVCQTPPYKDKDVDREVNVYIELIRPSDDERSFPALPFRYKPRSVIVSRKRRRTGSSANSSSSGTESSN
# [5] = target: T5, GST-Aq-NF-kB (Amphimedon queenslandica, UniProt A9Y5G7 2-389)
# T5 sequence: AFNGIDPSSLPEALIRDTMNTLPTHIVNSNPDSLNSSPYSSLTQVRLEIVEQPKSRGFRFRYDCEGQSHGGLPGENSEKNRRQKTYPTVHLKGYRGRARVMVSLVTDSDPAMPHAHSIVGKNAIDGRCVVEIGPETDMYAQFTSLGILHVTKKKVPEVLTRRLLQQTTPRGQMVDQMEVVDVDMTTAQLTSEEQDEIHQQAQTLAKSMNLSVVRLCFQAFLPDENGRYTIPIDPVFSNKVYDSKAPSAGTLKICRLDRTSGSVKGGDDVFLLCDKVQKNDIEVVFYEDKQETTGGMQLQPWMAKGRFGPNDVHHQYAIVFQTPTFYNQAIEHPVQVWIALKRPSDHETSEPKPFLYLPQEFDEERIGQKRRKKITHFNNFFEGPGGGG
# [6] = target: GST-Hu-p50 (Homo sapiens, UniProt P19838 7-356)
# [7] = target: T6, GST-Co-NF-kB (Capsaspora owczarzaki, UniProt F1ARL5 200-546)
# T6 sequence: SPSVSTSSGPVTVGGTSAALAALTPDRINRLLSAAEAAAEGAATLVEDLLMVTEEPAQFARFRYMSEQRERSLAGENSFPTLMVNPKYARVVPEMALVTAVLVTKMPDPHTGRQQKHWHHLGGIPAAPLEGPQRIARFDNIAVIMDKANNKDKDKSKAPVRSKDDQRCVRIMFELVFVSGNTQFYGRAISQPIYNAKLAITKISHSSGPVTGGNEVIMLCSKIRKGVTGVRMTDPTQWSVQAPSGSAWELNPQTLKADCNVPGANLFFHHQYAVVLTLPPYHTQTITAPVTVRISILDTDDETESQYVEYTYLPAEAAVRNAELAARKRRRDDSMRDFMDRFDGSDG
# GST-Hu-p50, sequence (P19838 7-356): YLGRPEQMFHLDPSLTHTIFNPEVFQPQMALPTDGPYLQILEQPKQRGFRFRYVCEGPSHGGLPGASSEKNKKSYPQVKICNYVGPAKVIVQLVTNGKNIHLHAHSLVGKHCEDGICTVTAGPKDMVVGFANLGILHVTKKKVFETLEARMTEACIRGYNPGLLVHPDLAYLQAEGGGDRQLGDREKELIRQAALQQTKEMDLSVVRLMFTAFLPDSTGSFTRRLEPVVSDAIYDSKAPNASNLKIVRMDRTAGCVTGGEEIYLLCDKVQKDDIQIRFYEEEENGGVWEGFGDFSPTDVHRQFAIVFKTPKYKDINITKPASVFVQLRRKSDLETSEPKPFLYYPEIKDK
Sequence,binding signal [1],binding signal [2],binding signal [3],binding signal [4],binding signal [5],binding signal [6],binding signal [7]
CCGATTAACATCAAGGGACTTTCTGATGTTAATCGGGTCTTGATTCGCTTGACGCTGCTG,7.14 z-score,9.44 z-score,8.36 z-score,7.3 z-score,7.13 z-score,5.98 z-score,–
CCGATTAACATCAGGGACATCCCTGATGTTAATCGGGTCTTGATTCGCTTGACGCTGCTG,5.51 z-score,6.99 z-score,4.22 z-score,7.71 z-score,7.32 z-score,3.84 z-score,–
CCGATTAACATCAGGGATTGCCCTGATGTTAATCGGGTCTTGATTCGCTTGACGCTGCTG,4.32 z-score,3.8 z-score,1.87 z-score,5.25 z-score,6.11 z-score,2.54 z-score,–
CCGATTAACATCACCAAACCCCCTGATGTTAATCGGGTCTTGATTCGCTTGACGCTGCTG,6.25 z-score,4.31 z-score,–,5.55 z-score,4.31 z-score,6.3 z-score,2.03 z-score
CCGATTAACATCAGGAAACCACCTGATGTTAATCGGGTCTTGATTCGCTTGACGCTGCTG,4.41 z-score,4.04 z-score,3.92 z-score,7.57 z-score,6.62 z-score,6.09 z-score,–
CCGATTAACATCAGGAAGCCCCATGATGTTAATCGGGTCTTGATTCGCTTGACGCTGCTG,4.01 z-score,4.13 z-score,2.15 z-score,5.38 z-score,4.02 z-score,3.77 z-score,–
CCGATTAACATCAAGGTGTTTCCTGATGTTAATCGGGTCTTGATTCGCTTGACGCTGCTG,1.56 z-score,1.48 z-score,1.39 z-score,1.91 z-score,2.48 z-score,3.43 z-score,–
CCGATTAACATCATGTATGCCCCTGATGTTAATCGGGTCTTGATTCGCTTGACGCTGCTG,1.68 z-score,1.71 z-score,–,1.12 z-score,2.51 z-score,1.27 z-score,1.24 z-score
CCGATTAACATCAGGGAAACTTATGATGTTAATCGGGTCTTGATTCGCTTGACGCTGCTG,3.98 z-score,6.28 z-score,–,2.25 z-score,6.43 z-score,4.53 z-score,5.54 z-score
CCGATTAACATCAGGCGTTCCCCTGATGTTAATCGGGTCTTGATTCGCTTGACGCTGCTG,5.26 z-score,6.01 z-score,–,6.34 z-score,5.53 z-score,4.27 z-score,3.98 z-score
CCGATTAACATCAAATTCCCTTATGATGTTAATCGGGTCTTGATTCGCTTGACGCTGCTG,3.4 z-score,5.97 z-score,–,3.37 z-score,5.01 z-score,4.42 z-score,2.16 z-score
CCGATTAACATCAAAATTCCCGATGATGTTAATCGGGTCTTGATTCGCTTGACGCTGCTG,4.37 z-score,6.05 z-score,–,5.06 z-score,4.93 z-score,4.38 z-score,4.55 z-score
CCGATTAACATCAGGGGGAGTACTGATGTTAATCGGGTCTTGATTCGCTTGACGCTGCTG,6.52 z-score,4.73 z-score,–,9.03 z-score,6.58 z-score,5.94 z-score,5.82 z-score
CCGATTAACATCAGGAGTTCCCATGATGTTAATCGGGTCTTGATTCGCTTGACGCTGCTG,2.2 z-score,2.14 z-score,–,6.1 z-score,3.51 z-score,1.53 z-score,1.68 z-score
CCGATTAACATCAGAGATCCCCCTGATGTTAATCGGGTCTTGATTCGCTTGACGCTGCTG,7.26 z-score,6.17 z-score,–,6.84 z-score,5.8 z-score,6.13 z-score,4.52 z-score
CCGATTAACATCAGGGGGGAGACTGATGTTAATCGGGTCTTGATTCGCTTGACGCTGCTG,5.88 z-score,4.78 z-score,–,3.61 z-score,4.79 z-score,6.44 z-score,6.95 z-score
CCGATTAACATCAGGGGATATAATGATGTTAATCGGGTCTTGATTCGCTTGACGCTGCTG,5.05 z-score,4.66 z-score,–,3.82 z-score,3.39 z-score,4.28 z-score,4.01 z-score
CCGATTAACATCACAACGACCCCTGATGTTAATCGGGTCTTGATTCGCTTGACGCTGCTG,2.27 z-score,1.3 z-score,–,1.08 z-score,2.48 z-score,1.12 z-score,1.28 z-score
CCGATTAACATCAATCCACCCCCTGATGTTAATCGGGTCTTGATTCGCTTGACGCTGCTG,3.95 z-score,3.33 z-score,–,2.99 z-score,3.63 z-score,4.45 z-score,4.65 z-score
CCGATTAACATCAAACCCCCCCTTGATGTTAATCGGGTCTTGATTCGCTTGACGCTGCTG,6.49 z-score,4.97 z-score,–,7.14 z-score,5.59 z-score,5.38 z-score,4.6 z-score
CCGATTAACATCACCGAACCCCCTGATGTTAATCGGGTCTTGATTCGCTTGACGCTGCTG,5.86 z-score,3.55 z-score,–,4.86 z-score,3.82 z-score,5.57 z-score,2.04 z-score
